Source: PubChem
Hits are enriched below; roughly 2.6% of the tested compounds scored in any of these assays.
GLP1R ag – activates the human GLP-1 receptor; P43220; HEK293 GLP-1R CRE-luciferase, luminescence, 4-6 h; cells express a hypersensitive GLP-1R form; actives 0.007% (n = 380,000); AID 624172; Potency, µM (top dose mostly 45.6 µM), usual class: activators
Target sequence (P43220 whole entry, looked up): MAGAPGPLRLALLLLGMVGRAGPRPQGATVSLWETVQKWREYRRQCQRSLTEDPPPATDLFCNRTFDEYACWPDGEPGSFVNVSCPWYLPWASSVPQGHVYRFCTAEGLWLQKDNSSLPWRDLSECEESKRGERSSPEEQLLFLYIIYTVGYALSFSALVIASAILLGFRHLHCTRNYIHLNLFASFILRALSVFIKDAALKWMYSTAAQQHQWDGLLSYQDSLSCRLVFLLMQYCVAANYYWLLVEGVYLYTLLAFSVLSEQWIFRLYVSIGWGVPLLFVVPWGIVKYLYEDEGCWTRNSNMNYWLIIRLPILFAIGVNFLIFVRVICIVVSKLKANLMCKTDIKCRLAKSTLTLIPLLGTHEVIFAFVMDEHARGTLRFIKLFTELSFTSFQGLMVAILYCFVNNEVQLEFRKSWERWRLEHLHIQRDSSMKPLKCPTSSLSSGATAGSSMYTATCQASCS
BRCA1 expr act – increases BRCA1 expression. Potency, µM (top dose mostly 46.1 µM), hits mostly activators. MCF7-BRCA1-FFLuc reporter, luminescence, 48 h; response scale: scaled: vehicle 0%, 10 µM genistein 100%. actives 1.1% (n = 380,000); also: nearly all actives have a fitted effect of over 80% in size
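Reporter cells (MCF7, BRCA1 promoter-firefly luciferase) received library compounds across a concentration series for 48 h. End-point luminescence was measured and concentration-effect curves derived after normalization.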
GLP1R cytotox – cytotoxic in the GLP-1 receptor inverse agonist counter-screen; Potency, µM (highest dose often 38.3 µM), actives largely listed as inhibitors; actives 0.13% (n = 410,000); HEK293 cAMP-luciferase reporter cells, luminescence, 24 h; AID 624418;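 also: loss of luciferase light is scored as toxicity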
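Luminescence readout: signal drop marks cytotoxicity. Plated cells grew 12 h at 37 °C, 5% CO2, received 23 nL compound for 24 h, then got luciferase reagent, read after 12 min at RT.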
GLP1R inv ag – acts as inverse agonist at human GLP-1 receptor; Potency, µM (doses to about 38.3 µM), hits mostly inhibitors; actives 1.6% (n = 410,000); P43220; HEK293 GLP-1R CRE-luciferase, luminescence, 24 h; GLP-1R form is constitutively active; also: nearly all actives have a fitted effect of over 55% in size
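Inverse agonists were sought by their lowering of basal cAMP reporter luciferase output in HEK293 cells stably carrying constitutively active human GLP-1R, after 24 h compound treatment.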
A number is an active result; – = inactive; ? = inconclusive; · = no result shown; [ ] = remark or other dose. Calls follow the shape of the dose curve; as a rule, active = well fitted curve in the direction sought with a large enough effect; inconclusive = small, poorly fitted or top-dose-only effect, or another doubt; inactive = no such curve, though single readings can be large; an effect the other way counts as inactive or inconclusive.

SMILES	GLP1R ag	BRCA1 expr act	GLP1R cytotox	GLP1R inv ag
Cc1cccc(-c2nnc(-c3cccc(NC(=O)Cc4cccs4)c3)o2)c1	–	12.6µM	–	?
CC(C)c1ccc(-c2noc(SCC(=O)N3CCCCC3)n2)cc1	·	·	–	–
N#Cc1ccc(CSc2ccccn2)c(Cl)c1	–	–	–	?
Cn1c(O)c(N=NC(N)=S)c2ccccc21	–	·	·	·
COc1ccc(-n2nc(C(=O)NCC(=O)NC3CCCCC3)c3ccccc3c2=O)cc1	–	–	–	–
O=C(N/N=C/c1c[nH]c2ccccc12)c1cccc(O)c1	–	13µM	–	–
Cc1cc(C)nc(CCNC(=O)c2cc(COc3ccccc3)on2)n1	–	7.9µM	–	–
O=C(NCCCN1CCOCC1)c1ccc(Sc2ccccc2Cl)c([N+](=O)[O-])c1	–	–	–	3.5µM
CCC(=O)c1cn(CC(=O)NCc2ccco2)c2ccccc12	–	11µM	–	–
O=C(Nc1ccc(Cl)cc1)/C(=C/c1cccc(O)c1)c1nc2ccccc2s1	–	–	–	2.8µM
O=c1c2oc3ccccc3c2n(Cc2cccc(Cl)c2)c(=O)n1Cc1ccco1	·	·	–	–
COc1ccc(NC(=O)c2cnn(-c3ccccc3)c2C)cc1	–	?	–	7.9µM
CC(C)OCCCNC(=S)N1CCC(C(=O)c2ccc(Cl)cc2)CC1	–	–	–	?
CC1CCCN(c2ccc(C(=O)NCc3ccccc3)cn2)C1 (centres undefined)	–	6.3µM	–	?
c1ccc(-c2nc(-c3ccncc3)no2)cc1	–	?	–	–
Cc1cc(OCC(=O)N(C)Cc2ccccc2)ccc1Br	–	–	–	10µM
COc1ccc(NC(=O)N(CCC(C)C)C(C)c2cccs2)c(OC)c1 (centres undefined)	·	·	–	?
COCCNC(=S)N(CCc1c(C)[nH]c2ccc(Cl)cc12)Cc1cccs1	–	–	?	2.51µM
CCN1C(=O)[C@H]2[C@@H](c3ccc(-c4ccc(F)cc4)cc3)N3CCCC[C@@]3(C(=O)OC)[C@H]2C1=O	–	–	–	5.6µM
CCC1(C)Cc2c(sc3nc(SC)n(Cc4ccccc4)c(=O)c23)CO1 (centres undefined)	–	13µM	–	?
CCC(C)Oc1nc(C)cc(C)c1S(=O)(=O)c1ccccc1C (centres undefined)	–	–	–	8.91µM
O=C(NCC12CC3CC(CC(C3)C1)C2)c1cc2n(n1)C(C(F)(F)F)CC(c1ccco1)N2 (centres undefined)	–	–	–	3.55µM
O=C(CCn1c(=O)c2ccccc2n(Cc2cccc(F)c2)c1=O)NCc1ccc2c(c1)OCO2	–	–	–	–
CCOc1c(Br)cc(CNC2CCCCCCC2)cc1OC	–	–	–	3.16µM
CC(=O)Oc1ccc(/C=N/NC(=S)Nc2ccccc2)cc1	–	11µM	–[1.53 µM]	?
SMILES	GLP1R ag	BRCA1 expr act	GLP1R cytotox	GLP1R inv ag
CCOc1ccccc1CNC(=O)CCn1cccn1	·	·	–	–
Cc1ccc(/C=C/C(=O)O)cc1S(=O)(=O)N1CCCCC1	–	–	–	–
O=[N+]([O-])/C=C\c1ccc(N2CCOCC2)cc1	–	–	?	11.2µM
COc1ccc(Cl)cc1-c1nc(-c2ccc(NC(=O)c3ccncc3)cc2)no1	–	–	–	–
O=C(NCCC1CCCCN1S(=O)(=O)c1ccc(F)cc1)C(=O)NCc1cccnc1 (centres undefined)	–	–	–	–
O=S(=O)(O)c1c(NS(=O)(=O)c2ccccc2)ccc2ccccc12	·	–	·	·
COCc1cc(=O)[nH]c(Nc2nc3ccccc3o2)n1	–	–	?	?
CCOc1ccc(CNC(c2ccccc2)c2ccccc2)cc1	–	–	–	7.1µM
c1ccc(Cn2cc(CN3CCCCO3)c(-c3ccc4c(c3)OCO4)n2)cc1	–	–	–	11µM
Cc1ccc(OCC(=O)NCC(=O)OCc2cc(=O)n3nc(CC(C)C)sc3n2)cc1	·	–	–	–
COc1cccc(-c2ccc(-c3noc(-c4ccccc4F)n3)c(OC)n2)c1	–	10µM	–	–
CC(C)(C)N(Cc1ccccc1)C(=O)c1ccc(Br)o1	–	–	–	–
COc1ccc(/C=C(\C#N)c2nc(-c3cc(Cl)ccc3OC)cs2)cc1	·	·	–	–
CCCn1c(COc2ccccc2OC)nc2ccccc21	–	–	–	10µM
CCc1ccccc1Nc1nn2c(=O)c3ccc(C(=O)NCCc4ccccc4)cc3nc2s1	–	–	–	–
CN1CCN(c2ccc3sc(-n4ccc5ccccc54)nc3c2)CC1	–	–	–	6.31µM
S=C(NCc1ccccc1)NNc1ccccc1	–	–	8.9µM	10µM
CCc1cc(C(=O)NCC(c2ccco2)N2CCCCC2)sc1C (centres undefined)	–	–	–	?
O=C(COc1cccc(C(F)(F)F)c1)Nc1ccccc1N1CCCCC1	–	–	–	–
CCc1cc2c(CN3CCN(Cc4ccccc4)CC3)cc(=O)oc2cc1O	?	–	–	?
CCCOC(=O)c1ccc(Oc2cn[nH]c2-c2ccc(O)cc2O)cc1	–	–	–	?
N#C/C(=C/c1ccccc1)C(=O)NCc1ccccc1	–	–	–	–
COCC(=O)N/N=C\c1ccc(OC/C=C/c2ccccc2)c(OC)c1	–	–	?	?
CC(=O)Nc1nc2cc3c(cc2s1)OCO3	–	?	–	–
OCC1(Cc2cccc(C(F)(F)F)c2)CCN(Cc2cc3ccccc3o2)CC1	–	–	?	?
SMILES	GLP1R ag	BRCA1 expr act	GLP1R cytotox	GLP1R inv ag
O=[N+]([O-])c1cc(Cl)ccc1-c1nc(-c2ccccc2)no1	–	2.8µM	–	–
CCOC(=O)c1cc2c(=O)c3ccccc3oc2nc1C	–	–	–	–
COc1ccc(OC)c(/C=C2\Cc3ccccc3C2=O)c1	·	–	·	·
OCCN=c1cc(-c2ccccc2)oc2ccc(Cl)cc12	–	–	–	?
CCN(Cc1ccccc1)CC(O)COC(c1ccc(OC)cc1)c1ccc(OC)cc1 (centres undefined)	–	–	?	10µM
Clc1cccc(NCc2nnc(SCc3ccccc3Cl)o2)c1	–	–	–	–
CC(=O)N/N=C\c1ccccc1OC/C=C/c1ccccc1	–	2.8µM	–	–
CCCCOc1ccc(Cn2c(=O)sc3ccccc32)cc1	·	·	–	11.2µM
Clc1ccc(-c2csc3ncnc(Sc4nnnn4-c4ccccc4)c23)cc1	·	–	·	·
c1ccc(CSc2nc3ncccn3n2)cc1	–	2.51µM	–	–
Cc1ccc(C(=O)N(CCCN(C)C)c2nc3ccc(Cl)cc3s2)cc1C	–	–	?	6.3µM
